In test [1] the test system is Plasmodium falciparum Sir2 (PF13_0152, Sir2A). Description: Plasmodium falciparum Sir2A binding compounds – biochemical, small-molecule microarray, 635 nm fluorescence, primary screen (AID 1098).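 Note: score merges spot fluorescence intensity with its signal-to-noise ratio.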 As to conditions: fluorescence 635 nm, higher = more signal.
Test [2] in a line: probe aDKK1 binding to arrayed compounds – biochemical, biotinylated probe, 635/667 nm fluorescence, primary screen (AID 1099).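 Note: score merges 667nm spot fluorescence with signal to noise across triplicate slides.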 As to conditions: small-molecule microarray, higher = more signal.
Test [3] in a line: probe aCHRDL2 binding to arrayed compounds – biochemical, biotinylated probe, 635/667 nm fluorescence, primary screen (AID 1100). As to conditions: small-molecule microarray, higher = more signal.
Test [4] in a line: change in splice reporter luminescence, either direction, cell-based, HEK293, spliceosome inhibition project, primary screen (AID 1101).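 Note: HEK293 cells carrying a splicing-competent luciferase reporter gene; test concentration not given here.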 As to conditions: HEK293 splicing luciferase reporter, 24 h, higher = more signal, called active from +8 up or from −8 down.
Test [5] deals with Fibroblast growth factor 10 (Homo sapiens) (UniProt O15520). Kind of test: compounds binding fibroblast growth factor 10 – biochemical, small-molecule microarray, 635 nm fluorescence, primary screen (AID 1102). As to conditions: FGF10 binding, fluorescence 635 nm, higher = more signal.
Fibroblast growth factor 10 (Homo sapiens), sequence (O15520 whole entry, looked up): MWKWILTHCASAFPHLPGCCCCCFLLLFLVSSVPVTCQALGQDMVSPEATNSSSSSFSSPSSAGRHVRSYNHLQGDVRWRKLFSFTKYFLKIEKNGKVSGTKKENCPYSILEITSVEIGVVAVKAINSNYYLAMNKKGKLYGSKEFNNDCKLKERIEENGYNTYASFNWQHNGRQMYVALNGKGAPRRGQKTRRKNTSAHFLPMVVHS
Test [6] deals with glycogen synthase kinase-3 (GSK3A per assay name; protocol says GSK3B). Kind of test: compounds binding glycogen synthase kinase-3 – biochemical, small-molecule microarray, 635 nm fluorescence, GSK3A, primary screen (AID 1103). Note: the record names both GSK3A and GSK3B. The conditions noted are these: fluorescence 635 nm, higher = more signal.
Test [7] addresses Epidermal growth factor receptor (Homo sapiens) (UniProt P00533). Description: compounds binding epidermal growth factor receptor – biochemical, small-molecule microarray, 635 nm fluorescence, primary screen (AID 1104).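 Note: score merges 667 nm emission intensity with spot signal to noise over triplicate slides.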 The conditions noted are these: EGFR binding, higher = more signal.
The target in test [8] is Follistatin-related protein 3 (Homo sapiens) (UniProt O95633). Kind of test: compounds binding follistatin-related protein 3 – biochemical, small-molecule microarray, 635 nm fluorescence, primary screen (AID 1105).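 Note: score merges emission near 667 nm and signal to noise per printed spot across three slides.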 The conditions noted are these: FSTL3 binding, higher = more signal.
Follistatin-related protein 3 (Homo sapiens), sequence (O95633 whole entry, looked up): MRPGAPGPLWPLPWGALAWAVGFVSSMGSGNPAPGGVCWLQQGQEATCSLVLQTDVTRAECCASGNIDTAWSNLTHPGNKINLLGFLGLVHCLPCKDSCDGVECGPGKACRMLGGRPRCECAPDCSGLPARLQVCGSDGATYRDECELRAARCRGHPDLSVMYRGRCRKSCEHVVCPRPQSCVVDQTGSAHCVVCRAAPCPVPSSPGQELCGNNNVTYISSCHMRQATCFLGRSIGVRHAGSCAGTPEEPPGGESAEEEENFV
In test [9] the target is Dickkopf-related protein 1 (Homo sapiens) (UniProt O94907). Kind of test: small molecules binding DKK1 protein – biochemical, small-molecule microarray, 635 nm fluorescence scan, primary screen (AID 1106).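 Note: score merges emission near 667 nm with signal to noise over three replicate slides.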 As to conditions: higher = more signal.
Dickkopf-related protein 1 (Homo sapiens), sequence (O94907 whole entry, looked up): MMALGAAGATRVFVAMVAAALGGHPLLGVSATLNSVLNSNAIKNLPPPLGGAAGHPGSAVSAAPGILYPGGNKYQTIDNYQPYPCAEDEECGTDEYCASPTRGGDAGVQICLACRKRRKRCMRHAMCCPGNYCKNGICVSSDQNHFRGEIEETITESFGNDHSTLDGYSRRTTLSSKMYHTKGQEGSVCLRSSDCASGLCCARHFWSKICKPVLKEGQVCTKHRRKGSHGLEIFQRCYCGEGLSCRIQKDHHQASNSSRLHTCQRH
The subject of test [10] is Inhibin beta A chain (activin A). Kind of test: small molecules binding activin A – biochemical, small-molecule microarray, 635 nm fluorescence scan, primary screen (AID 1107).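 Note: mouse activin A protein probed at 4.33 µg/mL on printed slides; score merges bound-protein fluorescence near 667 nm with spot signal-to-noise.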 The conditions noted are these: INHBA, higher = more signal.
In test [11] the test system is Human papillomavirus type 1a protein E7 (residues 44-93). Kind of test: small molecules binding HPV E7 44-93 – biochemical, small-molecule microarray, residues 44-93, 635 nm fluorescence, primary screen (AID 1108).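 Note: E7 fragment applied at 1 µg/mL in TBST for 1 h at 4 C; score combines spot fluorescence with its signal to noise ratio.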 As to conditions: fluorescence 635 nm, higher = more signal.
A short description of test [12]: hepatitis C replication reporter changes, two-sided – Huh7 cells, luciferase reporter, HCV replication inhibitor project, primary screen (AID 1109).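 Note: huh7 hepatoma cells harbouring a luciferase neomycin HCV replicon reporter; luciferase luminescence as measure of HCV replicon replication; test concentration not given here.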 The conditions noted are these: Huh7 HCV replicon luciferase reporter, 48 h; higher = more signal. In general terms: Reporter assays use an easily measured gene product as a stand-in for the process of interest.
Test [13] deals with Left-right determination factor 2 (Homo sapiens) (UniProt O00292). Kind of test: small molecules binding LEFTY2 protein – biochemical, small-molecule microarray, 635 nm fluorescence scan, primary screen (AID 1110). The conditions noted are these: higher = more signal.
Left-right determination factor 2 (Homo sapiens), sequence (O00292 whole entry, looked up): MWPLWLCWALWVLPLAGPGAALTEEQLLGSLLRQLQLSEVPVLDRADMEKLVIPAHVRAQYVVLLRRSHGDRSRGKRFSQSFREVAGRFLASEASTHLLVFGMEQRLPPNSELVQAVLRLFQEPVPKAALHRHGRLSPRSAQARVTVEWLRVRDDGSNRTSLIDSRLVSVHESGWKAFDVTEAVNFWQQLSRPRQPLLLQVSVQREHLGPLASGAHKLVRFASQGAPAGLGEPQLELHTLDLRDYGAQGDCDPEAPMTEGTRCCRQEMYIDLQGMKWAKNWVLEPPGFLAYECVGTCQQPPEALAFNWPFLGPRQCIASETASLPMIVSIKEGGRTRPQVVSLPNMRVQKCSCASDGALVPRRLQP
Test [14] deals with Calmodulin-1 (Homo sapiens) (UniProt P0DP23). Description: small molecules binding calmodulin-1 with EGTA – biochemical, small-molecule microarray, Cy5-labelled CALM1, profiling panel (AID 1111).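 Note: labelled calmodulin applied in Tris saline Tween buffer holding calcium plus EGTA and DTT.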 As to conditions: Cy5-CALM1 binding fluorescence, higher = more signal.
The target is the same in test [15]. Kind of test: small molecules binding Ca-loaded calmodulin-1 – biochemical, small-molecule microarray, Cy5-labelled CALM1, plus calcium, artefact control for SMM control-protein annotation, profiling panel (AID 1112).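 Note: score merges spot fluorescence with signal to noise from triplicate slides.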 The conditions noted are these: Cy5-CALM1 binding fluorescence, higher = more signal.
Test [16] can be described thus: probe aWnt5a binding to arrayed compounds – biochemical, biotinylated probe, 635/667 nm fluorescence, primary screen (AID 1113).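 Note: score merges 667 nm fluorescence intensity with signal-to-noise per printed feature.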 The conditions noted are these: small-molecule microarray, higher = more signal.
Test [17] is described as follows: probe aShh binding to arrayed compounds – biochemical, biotinylated probe, 635/667 nm fluorescence, primary screen (AID 1114).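 Note: probe is biotin-labelled aShh protein from a stem cell growth factor screen; measures binding of labelled protein to compounds printed on the slide; score merges feature fluorescence at 667 nm with signal-to-noise.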 As to conditions: small-molecule microarray, higher = more signal.
The nature of test [18]: probe aNog binding to arrayed compounds – biochemical, biotinylated probe, 635/667 nm fluorescence, primary screen (AID 1115).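 Note: probe is biotinylated aNog protein used at 0.15 µg/mL for 1 h at 4 C; z-score combines 667 nm fluorescence of each spot with its signal to noise.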 The conditions noted are these: small-molecule microarray, higher = more signal.
Test [19] addresses Torsin-1A-interacting protein 1 (Homo sapiens) (UniProt Q5JTV8). Kind of test: compound microarray binding of lysate hLAP1 – cell lysate, small-molecule microarray, COS7 lysate, 635/667 nm fluorescence, primary screen (AID 1116). As to conditions: 635 nm fluorescence, higher = more signal.
The target in test [20] is Alpha-bungarotoxin (Bungarus multicinctus) (UniProt P60615). Kind of test: compounds binding labelled alpha-BTX control protein – biochemical, small-molecule microarray, Alexa647 label, 635/667 nm fluorescence, artefact control for SMM control protein annotation, profiling panel (AID 1117). As to conditions: alpha-BTX-A647 binding fluorescence, higher = more signal.
Alpha-bungarotoxin (Bungarus multicinctus), sequence (P60615 whole entry, looked up): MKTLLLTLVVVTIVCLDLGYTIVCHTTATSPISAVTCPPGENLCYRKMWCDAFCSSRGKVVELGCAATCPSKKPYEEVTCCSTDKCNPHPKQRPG

The source made the active and inactive calls.

Epidermal growth factor receptor (Homo sapiens), sequence (P00533 whole entry, looked up): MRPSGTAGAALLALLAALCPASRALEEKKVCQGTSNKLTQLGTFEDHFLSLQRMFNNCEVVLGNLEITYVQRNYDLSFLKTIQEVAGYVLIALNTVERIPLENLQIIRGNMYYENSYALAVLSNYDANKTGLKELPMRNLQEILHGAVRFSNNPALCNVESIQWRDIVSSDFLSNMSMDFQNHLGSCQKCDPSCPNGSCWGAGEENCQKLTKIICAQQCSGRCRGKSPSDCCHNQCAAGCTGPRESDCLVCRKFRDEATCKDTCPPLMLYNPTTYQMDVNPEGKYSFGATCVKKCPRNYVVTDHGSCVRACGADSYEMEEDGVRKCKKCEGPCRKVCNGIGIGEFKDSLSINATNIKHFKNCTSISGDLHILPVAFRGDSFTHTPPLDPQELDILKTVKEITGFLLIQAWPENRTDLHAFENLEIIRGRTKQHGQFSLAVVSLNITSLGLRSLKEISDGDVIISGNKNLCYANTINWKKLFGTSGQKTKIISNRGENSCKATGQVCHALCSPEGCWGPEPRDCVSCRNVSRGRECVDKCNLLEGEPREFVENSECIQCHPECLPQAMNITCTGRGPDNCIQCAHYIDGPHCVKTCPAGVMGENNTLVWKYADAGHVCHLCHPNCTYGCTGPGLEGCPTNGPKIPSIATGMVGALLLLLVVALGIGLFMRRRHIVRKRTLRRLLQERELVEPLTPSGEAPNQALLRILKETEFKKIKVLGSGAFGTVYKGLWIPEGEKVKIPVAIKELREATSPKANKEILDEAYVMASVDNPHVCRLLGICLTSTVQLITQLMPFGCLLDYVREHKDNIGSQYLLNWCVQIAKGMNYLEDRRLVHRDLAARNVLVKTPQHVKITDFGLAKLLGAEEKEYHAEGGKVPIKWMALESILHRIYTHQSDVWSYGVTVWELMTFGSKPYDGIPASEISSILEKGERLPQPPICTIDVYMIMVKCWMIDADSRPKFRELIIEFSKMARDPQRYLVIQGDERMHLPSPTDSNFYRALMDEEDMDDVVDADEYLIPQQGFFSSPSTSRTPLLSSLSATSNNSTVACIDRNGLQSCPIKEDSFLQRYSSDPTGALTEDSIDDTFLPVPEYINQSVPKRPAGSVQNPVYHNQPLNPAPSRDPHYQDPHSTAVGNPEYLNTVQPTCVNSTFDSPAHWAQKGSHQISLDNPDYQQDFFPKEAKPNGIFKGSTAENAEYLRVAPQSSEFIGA
Torsin-1A-interacting protein 1 (Homo sapiens), sequence (Q5JTV8 whole entry, looked up): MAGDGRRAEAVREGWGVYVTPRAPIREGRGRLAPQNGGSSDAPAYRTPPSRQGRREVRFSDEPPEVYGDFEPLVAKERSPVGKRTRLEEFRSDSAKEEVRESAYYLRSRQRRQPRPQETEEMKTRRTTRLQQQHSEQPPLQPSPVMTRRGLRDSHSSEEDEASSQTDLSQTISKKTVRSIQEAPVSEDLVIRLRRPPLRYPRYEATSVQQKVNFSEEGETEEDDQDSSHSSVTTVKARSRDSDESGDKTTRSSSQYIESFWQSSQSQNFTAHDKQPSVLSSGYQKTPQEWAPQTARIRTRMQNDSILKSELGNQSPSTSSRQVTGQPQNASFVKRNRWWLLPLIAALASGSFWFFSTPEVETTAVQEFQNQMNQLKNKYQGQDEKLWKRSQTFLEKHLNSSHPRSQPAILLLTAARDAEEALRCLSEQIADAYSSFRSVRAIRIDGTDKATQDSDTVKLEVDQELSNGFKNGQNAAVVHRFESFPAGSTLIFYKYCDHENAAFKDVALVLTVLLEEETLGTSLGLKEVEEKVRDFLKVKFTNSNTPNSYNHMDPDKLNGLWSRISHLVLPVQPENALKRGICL

With `C=CCC(OC(C)=O)[C@@H]1[C@@H](N(Cc2cc3ccccc3o2)C(=O)c2cccc3ccccc23)c2cc(OCCCO)ccc2N1C(=O)Cc1ccc2ccccc2c1` (stereo not given in full), the composite z-score was 0.53 in [1]; 0.224 in test [2]; 0.471 in test [3]; 0.0259 in [5]; -0.925 in [6]; -0.221 in test [7]. Besides, the composite z-score was 0.0969 in [8]; -0.0207 in test [9]; 1.02 in test [10]; 0.0073 in test [11]; -0.31 in [13]; 0.191 in test [14]. For the same molecule, the composite z-score is 0.223 in [15]; -0.124 in test [16]; 0.0711 in test [17]; -0.366 in [18]; -0.089 in [19]; 0.474 in test [20]. Also, the figures for the z-score in test [4] and in [12] were -0.904 (inactive) and -0.751, respectively.

`COC(=O)[C@@]1(Cc2ccc(OC)cc2)[C@H]2c3cc(C(=O)N4CCCC4)n(C[C@H](O)CO)c3C[C@H]2CN1C(=O)c1ccccc1`: the composite z-score in [1] was 1.06; in test [2] it was 0.642; in test [3], 0.913; in test [5], 0.974; in test [6] it was -0.681; in test [7] it was -0.352. The composite z-score in [8] is -0.519; in test [9], -0.385; in test [10], 0.903; in [11], 0.464; in test [13], -0.416; in [14] it was 1.14. In addition, the composite z-score in test [15] is 0.91; in test [16], -0.252; in test [17], 1.17; in test [18], 1.59; in test [19], 0.707; in test [20], 0.113. Besides, the z-score in test [4] was 1.19 (inactive); in test [12] it was -0.439.

Turning to `O=C1OCC=C[C@H]2OC34C=CCN(c5ccc6ccccc6c5)C(=O)[C@H]3N(CCO)C(=O)[C@@H]4[C@@H]12` (stereo not given in full), the composite z-score in test [1] is 1.07; in test [2] it was 0.134; in [3], 0.947; in test [5] it was -0.455; in test [6] it was -0.657; in test [7], -1.49. Moreover, the composite z-score is -1.33 in test [8]; -2.42 in [9]; 0.589 in test [10]; -0.589 in test [11]; -1.99 in test [13]; -0.245 in test [14]. Also, the composite z-score in [15] was 0.716; in test [16], -0.152; in [17], 0.191; in test [18], 0.0721; in test [19] it was -0.831; in test [20], -0.74. Also, the z-score is -0.461 (inactive) in test [4] and -0.727 in [12].

Take `O=C1O[C@H](c2ccccc2)[C@H](c2ccccc2)N2[C@H]1[C@@H](C(=O)NC[C@H](O)c1ccccc1)[C@]1(C(=O)Nc3ccc(C#CC4=CCCCC4)cc31)[C@H]2c1ccc(O)cc1`: the composite z-score was determined as 1.29 in [1]; 0.137 in [2]; 0.176 in test [3]; 1.3 in test [5]; 1.29 in [6]; 0.57 in test [7]. The composite z-score is 1.33 in test [8]; 0.542 in [9]; -0.201 in test [10]; 1.38 in [11]; 0.538 in test [13]; 0.784 in test [14]. For the same molecule, the composite z-score in test [15] is -0.566; in test [16], -0.0403; in [17] it was -0.0146; in test [18], 0.0129; in test [19], 0.705; in test [20], 1.52. For the same molecule, the z-score in test [4] was -2.1 (inactive); in test [12], -2.02.

With `Cc1ccccc1/C=C/C=O`, the composite z-score in test [1] is 0.939; in test [2], -0.275; in test [3], 0.297; in test [5] it was -0.435; in [6], -1.09; in test [7], -0.813. For the same molecule, the composite z-score is -0.303 in test [8]; -0.243 in test [9]; 0.612 in [10]; -1.54 in [11]; -0.615 in [13]; -0.559 in [14]. The composite z-score was -0.161 in [15]; -0.172 in [16]; -0.154 in [17]; -0.41 in test [18]; -0.23 in [19]; -0.465 in [20]. Also, the z-score was -0.0672 (inactive) in test [4] and 0.19 in test [12].

For `CC(C)C(CO)N1C(=O)[C@@H]2[C@H]3C(=O)OCC=C[C@H]3OC23C=CCN(c2ccc4ccccc4c2)C(=O)[C@@H]13` (stereo not given in full), the composite z-score was 0.233 in test [1]; -0.387 in test [2]; 0.343 in [3]; -0.617 in test [5]; -1.15 in test [6]; -1.04 in [7]. Further, the composite z-score in test [8] is -1.3; in [9] it was -0.688; in test [10], -0.141; in test [11] it was -0.177; in test [13], -0.425; in [14] it was -0.468. In addition, the composite z-score in test [15] is -0.367; in test [16], -0.148; in [17], -0.283; in test [18] it was -0.463; in test [19] it was -1.05; in [20], -0.256. In addition, the z-score in test [4] was 0.0617 (inactive); in [12], -0.453.

Consider `C=CCNC(=O)[C@H]1[C@@H]2C(=O)O[C@@H](c3ccccc3)[C@@H](c3ccccc3)N2[C@@H](c2ccc(OCCO)cc2)[C@]12C(=O)N(C(=O)OCCOC)c1ccc(C#CC3(O)CCCCCC3)cc12`, for which the composite z-score was 1.55 in test [1]; 0.456 in [2]; 0.33 in [3]; 1.42 in [5]; 1.31 in test [6]; 1.02 in test [7]. Moreover, the composite z-score turned out to be 1.48 in test [8]; 1.23 in [9]; 1.18 in [10]; 1.18 in test [11]; 1.2 in [13]; 0.494 in test [14]. Also, the composite z-score is -0.12 in test [15]; 0.0342 in [16]; -0.0035 in [17]; 1.7 in test [18]; 1.07 in test [19]; 1.52 in test [20]. Besides, the z-score in test [4] is -0.569 (inactive); in test [12] it was -2.07.

The values above are taken from PubChem BioAssay.
